# Screening results deposited in PubChem BioAssay by several laboratories.
# VHR inh abs: DUSP3 (human) phosphatase inhibition; P51452; recombinant VHR phosphatase, pNPP absorbance; inhibition, % at 13.3 µM; hit rate 0.52% among 290,000; AID 1654; in the data active = inhibition above about 50%
# BoNT F protease: inhibitors of Botulinum neurotoxin F light chain protease; Multiplex microsphere protease cleavage assay, flow cytometry; inhibition, % at 10 µM; hit rate 0.22% among 360,000; AID 588497; in the data active = inhibition above about 35%, passing the limit was not always enough; inconclusive = no clear call, values can overlap the other calls
# Anthrax LF prot: blocks Bacillus anthracis lethal factor protease; multiplex microsphere protease cleavage assay, LF; inhibition, % at 10 µM; P15917; hit rate 0.12% among 360,000
# 3CLpro inhibitor: SARS-CoV 3CLpro protease inhibition. recombinant SARS-CoV 3CLpro, quenched FRET peptide cleavage. inhibition, % at 6 µM. hit rate 0.14% among 290,000; in the data active = inhibition above about 12%
# BoNT A protease: BoNT A light chain protease inhibition; multiplex microsphere protease substrate cleavage, flow cytometry; inhibition, % at 10 µM; hit rate 0.17% among 360,000; AID 588499
# Bead autofluor: compound fluorescence in toxin protease inhibitor counterscreen. compound autofluorescence counterscreen, microsphere flow cytometry; active compounds read high. fluorescence intensity (no concentration beside the values). hit rate 3.1% among 360,000. AID 624483; in the data active = fluorescence intensity above about 16000; inconclusive = no clear call, values can overlap the other calls
# Hits are given with their value; - = inactive; ? = inconclusive; . = no result given. Compounds with a hit are over-represented: about 3.9% of the library has one in this group of screens. Rule as the data show it, unless noted: active = inhibition above about 30%; inconclusive = no clear call, values can overlap the other calls; inactive = below that.
SMILES,VHR inh abs,BoNT F protease,Anthrax LF prot,3CLpro inhibitor,BoNT A protease,Bead autofluor
Nc1ncnc2nc(SCC(=O)N3CCN(c4ccccc4)CC3)[nH]c12,-,-,-,-,?,17350
CC(C)(C)c1nc(N2CCN(C(=O)c3ccco3)CC2)c2nnn(Cc3ccccc3)c2n1,-,-,-,-,-,-
COc1ccc(-n2c(O)c(/C=N/NS(=O)(=O)c3cc(C)ccc3C)c3ccccc3c2=O)cc1OC,-,-,-,-,-,17279
O=C(CN1CCCCCC1)N1c2ccccc2C=Cc2ccccc21,-,-,-,-,?,19591
Cc1cn(CCOc2ccc(Cl)cc2)c(=O)[nH]c1=O,-,-,-,-,-,-
CCCCC(=O)Nc1sc2c(c1C(=O)OCC)CCC(C=O)=C2Cl,-,-,-,-,?,21678
c1ccc(CSc2nnc(-c3ccccn3)n2-c2ccccc2)cc1,-,-,-,-,-,-
CCC(=O)N1Cc2cc(C(=O)Nc3nccs3)nc(-c3cccc(-c4ccccc4OC)c3)c2[C@@H]1CCO,.,-,-,.,-,-
O=C(O)c1cccc2c1C(=O)c1cc([N+](=O)[O-])ccc1-2,.,-,-,.,-,-
COc1cccc(C(C(=O)NC2CCCC2)N(Cc2cccnc2)C(=O)Cc2cccs2)c1 (stereo not given),50,-,-,-,-,-
Cc1cccc(C(=O)N2CCNC(=O)C2CC(=O)Nc2cccc(Cl)c2)c1 (stereo not given),-,-,-,-,-,-
CC1C(=O)OC2C1CCC1(C)C3(C)C(=O)C=CC213 (stereo not given),.,-,-,.,-,-
CCn1c2ccccc2c2nc3cc(S(=O)(=O)N4CCOCC4)ccc3nc21,-,-,33,-,40,-
COC(=O)c1sc(NC(=S)NNC(=O)c2c(Br)c(C)nn2C)c(C(=O)OC)c1C,-,-,-,-,-,-
Cc1ccc(N2C(=O)CC3(CC4C=CC3C4)C2=O)cc1 (stereo not given),-,-,-,-,-,-
CCS(=O)(=O)Nc1cccc(C2=NN(S(=O)(=O)c3ccc(C)cc3)C(c3cccs3)C2)c1 (stereo not given),-,-,-,-,-,-
O=C1NCCOC(=O)[C@@H](Cc2ccc(F)cc2)C/C=C\C[C@@H]1CC(=O)N(CCO)Cc1ccccc1,.,-,-,.,-,-
O=C(NC1CCCCC1)C(c1cccnc1)N(C(=O)CCl)c1ccccc1Cl (stereo not given),-,38,-,-,-,-
O=C1C(c2ccc(F)cc2)N(Cc2ccc3c(c2)OCO3)C(=O)CN1C1CCCC1 (stereo not given),-,-,-,-,-,25677
CC(C)CC(=O)NC1(C(F)(F)F)C(=O)Nc2c1c(=O)[nH]c(=O)n2Cc1ccco1 (stereo not given),-,-,-,-,-,-
COc1cc(NC(=O)C(F)(F)F)cc(OC)c1,-,-,-,-,-,16433
COc1ccc(NC(=O)COC(=O)CCOc2ccccc2C)cc1Cl,.,-,-,.,-,-
COc1cc(=O)[nH]c(SCc2c(F)c(F)c(F)c(F)c2F)n1,-,-,-,-,-,18910
Cc1ccc(C(=O)Nc2ccc(S(=O)(=O)NCc3ccco3)cc2)cc1,-,-,-,-,-,21876
Cc1c(Cl)cccc1NC(=O)COc1ccc(S(=O)(=O)N2CCOCC2)cc1,-,-,-,-,-,16522
SMILES,VHR inh abs,BoNT F protease,Anthrax LF prot,3CLpro inhibitor,BoNT A protease,Bead autofluor
CCn1c(=O)c(C(=O)CN2c3ccccc3CC2C)c(N)n(Cc2ccccc2)c1=O (stereo not given),-,-,-,-,-,-
COC(=O)CC1COc2ccccc2N1C(=O)c1ccc(Cl)cc1 (stereo not given),-,-,-,-,-,23189
CCn1[nH]c(=O)c(=Nc2c(C)n(C)n(-c3ccccc3)c2=O)cc1-c1ccc(Cl)cc1,-,-,-,-,-,22167
Cc1cccc(CCN=c2c([N+](=O)[O-])nn(-c3ccccc3)n2O)c1,-,-,-,-,-,-
CCN1CCCC1CNC(=O)COc1cc(=O)n(C)c2ccccc12 (stereo not given),-,-,-,-,-,23013
CCOc1ccc(CN(CC)C(=O)c2ccc3c(c2)[nH]c(=O)c(=O)n3CC)cc1OC,-,-,-,-,-,-
O=C(CN1C(=O)COc2ccc(S(=O)(=O)N3CCCC3)cc21)NCc1ccccn1,-,-,-,-,-,-
O=C(O)c1[nH]c2ccccc2c1CC(=O)N1CCOCC1,-,-,-,-,-,19170
COc1cccc2[nH]c3c(N4CCC(C)CC4)ncnc3c12,-,-,-,-,-,23249
CC(C)CSc1nnc2c(n1)[nH]c1ccccc12,-,-,-,-,-,-
CC(C)CCOc1cccc(OCC(=O)N(C)C2CCS(=O)(=O)C2)c1 (stereo not given),-,-,-,-,-,16885
O=C(O)c1ccccc1-n1c(-c2ccccc2)cc2c1CCCC2=O,-,-,-,-,-,-
CC(C)(C)OC(=O)N1CCC2(CC1)Oc1ccc(Cl)cc1C(=O)C21CC(c2ccc(Cl)cc2)=NO1 (stereo not given),.,-,-,.,-,-
CC1CC(=O)N(CC(=O)NCc2ccco2)c2ccccc2S1 (stereo not given),-,-,-,-,-,23847
COC(=O)CC/C(C)=N\Nc1ccc([N+](=O)[O-])cc1[N+](=O)[O-],-,-,-,-,-,21329
CC(C)(CNC(=O)c1ccccc1F)CNC(=O)c1ccccc1F,.,-,-,.,-,-
COC(=O)c1ccc(C(=O)O)nc1,-,-,-,-,-,-
Brc1ccc(-c2nn3c(-c4ccco4)nnc3s2)o1,-,-,-,-,?,22193
CCN1C(C#N)=C(C#N)N=C(C)CC1(C)C,53,-,-,-,-,-
O=C1N(c2cccc(Cl)c2)C(c2ccc(Cl)cc2)N2CCCN12 (stereo not given),-,-,-,-,-,-
CCN(CC)c1ccc(/C=N/N2C(=O)c3ccccc3C2=O)cc1,-,-,-,-,-,-
COc1ccc(C2C(C(C)=O)=C(O)C(=O)N2CCc2ccccc2)c(OC)c1 (stereo not given),-,-,-,-,-,16192
CCC(Sc1nc2cc3c(cc2c(=O)n1Cc1ccco1)OCO3)C(=O)Nc1ccccc1OC (stereo not given),-,-,-,-,?,23027
CCCC1CC(=O)NC1(C(=O)OCC)C(=O)OCC (stereo not given),.,-,-,.,-,-
Cn1c(SCc2ccc([N+](=O)[O-])cc2)nnc1-c1cccnc1,-,-,-,-,-,-
O=C(OCC(=O)N1CCCCC1)c1cc(NS(=O)(=O)c2ccc(Cl)c([N+](=O)[O-])c2)ccc1O,-,-,-,-,-,-
Cn1c(=O)c(C(=O)NC2CCCCCC2)c(O)c2ccccc21,59.7,?,-,-,-,-
